A selection: hits, their analogues and other compounds. The true share with any hit is near 21%.
NS1 function inh: qHTS Assay for Inhibitors of Influenza NS1 Protein Function; Potency, µM (doses to about 46.1 µM); 270,000 tested, 0.4% active; AID 2326, 2010; calls by dose curve; further: actives are rising curves; nearly all actives have a fitted effect of over 50% in size
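S. cerevisiae expressing influenza A NS1, grown in glucose, washed, then diluted 1:100 into pH 6.0 -URA galactose medium with 23 nl compound. Growth recovery read as OD600; NS1-free strain serves as control.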
Pf growth 96h: Primary qHTS for delayed death inhibitors of the malarial parasite plastid, 96 hour incubation | AID 504834, 2011 | P. falciparum luciferase reporter growth, 96 h | Potency, µM (titrated, usually from 28.7 µM), usual class: inhibitors | 320,000 tested, 6.9% active
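Two parasite generations (96 h, 37 C, 5% CO2) of compound exposure in infected erythrocytes (0.05% parasitemia, 2% hematocrit). Luciferase-reporter P. falciparum; decreased luminescence indicates inhibited growth, aimed at apicoplast-acting delayed death.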
Shiga inhibitor: A qHTS for Small Molecule Inhibitors of Shiga Toxin. inhibition, % at 38.7 µM. 290,000 tested, 9.2% active. Vero cells, Shiga toxin protein synthesis inhibition reporter; in the data active means inhibition mostly above about 28%, no sharp cut-off; inactive means mostly below about 43%
Cycloheximide cs: Cycloheximide Counterscreen for Small Molecule Inhibitors of Shiga Toxin | max response, % | 300,000 tested, 12% active | cell reporter, cycloheximide protein synthesis inhibition counterscreen | AID 2314, 2010; in the data active means max response mostly above about 13%, no sharp cut-off; inactive means mostly below about 14%; further: read at 38.3 µM for the half of the compounds with a filed dose
Pf growth 48h: Primary qHTS for delayed death inhibitors of the malarial parasite plastid, 48 hour incubation | P. falciparum luciferase growth in erythrocytes, 48 h | AID 504832, 2011 | Potency, µM (doses to about 28.7 µM), actives largely listed as inhibitors | 310,000 tested, 5.9% active
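Luciferase-expressing parasites in RBCs, 2% Hct / 0.1% parasitemia final; RPMI 1640 + 0.5% Albumax; 37 C, 5% CO2, one generation; luminescence read-out, lower signal = inhibition.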
SARS PLpro yeast: qHTS of Yeast-based Assay for SARS-CoV PLP; S. cerevisiae expressing SARS-CoV PLpro, growth rescue; Potency, µM (top dose mostly 32.9 µM), most hits filed as activators; 330,000 tested, 0.19% active; AID 485353, 2010; calls by dose curve; further: nearly all actives have a fitted effect of over 55% in size
Each line names hits and unclear results; the compound was inactive in the other large screens. Unless noted, the call rests on the fitted dose curve; in most records, active means well fitted inhibition curve with a large enough effect; inconclusive means small, poorly fitted or top-dose-only effect, or another doubt; inactive means no such curve, though single readings can be large or run the other way.

CSc1ccccc1NC(=O)c1ccccn1	Shiga inhibitor 45, Cycloheximide cs 18 (no result: NS1 function inh)
O=C(/C=C/c1ccc(Cl)c([N+](=O)[O-])c1)Nc1ccc(NC(=O)c2ccco2)cc1	none
CNC(=S)NNC(=O)c1sccc1OCc1ccc(C)cc1	none
CC1(C)OC2OC(COC(=O)c3ccccc3)C3OC(C)(C)OC3C2O1 (stereo not drawn)	Pf growth 96h inconclusive, Cycloheximide cs 30.7
CC(C)Oc1ccc(Cc2cnc(=S)[nH]c2N)cc1	none (no result: NS1 function inh)
O=C(NCC(c1cccs1)N1CCOCC1)c1ccccc1NS(=O)(=O)c1ccc(Cl)c([N+](=O)[O-])c1 (stereo not drawn)	Pf growth 96h 8.28µM, Pf growth 48h inconclusive
CN1C[C@@H]2C[C@@H](c3cccn3-c3nccs3)N3CCC[C@@]23C1=O	none
COc1ccc(COC(=O)N/N=C/c2cccs2)cc1	Shiga inhibitor 49, Cycloheximide cs 25
COc1ccccc1NC(=O)C(=O)NCCC1CCCCN1S(=O)(=O)c1cccs1 (stereo not drawn)	Pf growth 96h inconclusive, Pf growth 48h inconclusive (no result: NS1 function inh, Shiga inhibitor, Cycloheximide cs)
[O-]/C(=C(\C(=S)Nc1cccc2ccccc12)[n+]1ccccc1)c1ccc(OC(F)F)cc1	Pf growth 96h 15µM, Pf growth 48h inconclusive (no result: NS1 function inh)
CCn1c(COc2ccc(OC)cc2)nnc1SCc1nc2ccccc2c(=O)[nH]1	none (no result: NS1 function inh)
COc1cccc(NC(=O)C(=O)NCC(c2ccco2)N2CCc3ccccc3C2)c1 (stereo not drawn)	Pf growth 96h inconclusive, Pf growth 48h 12µM (no result: NS1 function inh, Shiga inhibitor, Cycloheximide cs)
CC(=O)n1cc([C@@H]2C=C(C(=O)N3CCOCC3)O[C@H](OCc3ccc(CO)cc3)C2)c2ccccc21	Pf growth 96h inconclusive, Pf growth 48h inconclusive
COc1ccc(C(=O)c2nc3c(n2O)CCCCC3)cc1	Cycloheximide cs 48 (no result: Pf growth 48h)
Cc1c(NC(=O)C(C)OC(=O)CCC2CCCC2)c(=O)n(-c2ccccc2)n1C (stereo not drawn)	Pf growth 48h inconclusive
Fc1ccc(CSc2ccc3nnc(-c4cccnc4)n3n2)cc1	Pf growth 96h inconclusive (no result: NS1 function inh)
Cc1ccc(CSC2=Nc3ccccc3C3=NC(CC(=O)NCc4ccco4)C(=O)N23)cc1 (stereo not drawn)	Shiga inhibitor 68, Cycloheximide cs 38, Pf growth 48h 1.3µM (no result: Pf growth 96h)
CCN(CC)C(=O)CSc1nc2cc3c(cc2c(=O)n1Cc1ccc(OC)cc1)OCO3	Pf growth 48h inconclusive (no result: NS1 function inh)
CCC(C)NCCOc1ccccc1C (stereo not drawn)	none
O=C(Nc1nnc(-c2ccc3c(c2)CCCC3)o1)c1ccccc1	Pf growth 96h inconclusive, Shiga inhibitor active, Cycloheximide cs 20, Pf growth 48h inconclusive
CCOc1ccc(-c2nc(C#N)c(NC3CC3)o2)cc1	Shiga inhibitor 117, Cycloheximide cs 42
C=CCn1c(N)c(C(=O)Nc2ccc(C)cc2)sc1=S	Cycloheximide cs 30 (no result: Pf growth 48h)
C#CCOCCOCCOCCNc1nc(N2CCN(C(=O)CCCCCCCCCCNC(=O)Cn3cc(CCCCCN)nn3)CC2)nc(N2CCN(C(=O)CCCCCCCCCCNC(=O)Cn3cc(CCCCCN)nn3)CC2)n1	Pf growth 96h 6.6µM, Pf growth 48h 1.7µM, SARS PLpro yeast inconclusive (no result: NS1 function inh, Shiga inhibitor, Cycloheximide cs)
Cc1ccc(C2SCCN2C(=O)c2ccc([N+](=O)[O-])cc2)cc1 (stereo not drawn)	Pf growth 48h inconclusive
O=C(O)Cc1ccc2oc(-c3cccnc3)nc2c1	none (no result: NS1 function inh)
C#CCOCCOCCOCCNc1nc(N2CCN(C(=O)[C@H]([C@@H](C)CC)n3cc(CCCCN)nn3)CC2)nc(N2CCN(C(=O)[C@H](C)n3cc(CCC(=O)O)nn3)CC2)n1	Pf growth 96h inconclusive
CCOc1ccc(-c2cn3ccccc3n2)cc1[N+](=O)[O-]	Shiga inhibitor 66.8, Cycloheximide cs 37.6
CCN(CCC(=O)Nc1cc([N+](=O)[O-])ccc1OC)Cc1ccccc1	none
CC1(C)CCC[C@@](C)([C@H]2CC[C@]3(C)[C@@H]2[C@H](O)C[C@@H]2[C@@]4(C)CC[C@H](O)C(C)(C)[C@@H]4[C@@H](O)C[C@]23C)O1	none (no result: NS1 function inh, Pf growth 96h, Pf growth 48h, SARS PLpro yeast)
CC(O)CNc1nc(Cl)c(C#N)s1 (stereo not drawn)	none (no result: NS1 function inh)
O=C(Nc1ccccn1)N1CCOCC1	none (no result: Pf growth 96h)
Cc1cnc(C(=O)OCc2ccc(Br)cc2)cn1	none
Cc1ccc(O)c(/C=N/NC(=O)CN2CCCC2)c1	Pf growth 96h inconclusive, Pf growth 48h inconclusive
CC1CCN(S(=O)(=O)c2cc([N+](=O)[O-])ccc2Cl)CC1	none (no result: NS1 function inh)
O=C(c1ccc(COc2ccc(Cl)cc2)cc1)N1CCCCC1	Pf growth 96h inconclusive, Shiga inhibitor 91, Cycloheximide cs 24
CCCc1nc(NCCCOCC)c2nnn(Cc3ccccc3)c2n1	Pf growth 96h 12µM (no result: Shiga inhibitor)
Cc1cc(/C=C2\C(=O)NC(=O)N(c3ccc(Cl)cc3)C2=O)c(C)n1C	none
CCOc1ccc(C(=O)c2nc3c(n2O)CCCCC3)cc1	none
CCN1CCS/C1=C/C=C/C1=[N+](CC)CCS1	Pf growth 96h 0.657µM, Pf growth 48h 0.738µM
COc1ccc(NC(=S)NCCc2ccc(Cl)cc2)c(OC)c1	Pf growth 96h inconclusive
O=C(O)CCC(=O)N1CCN(S(=O)(=O)c2cccs2)CC1	none
CCCCCC1CC(CC(=O)Nc2nncs2)C(=O)O1 (stereo not drawn)	Pf growth 96h 7.4µM
c1ccc(-c2csc(-c3cccnc3)n2)cc1	Shiga inhibitor 88.6, Cycloheximide cs 27.8
CCOC(=O)C1CCCN(C(=O)c2ccccc2Oc2ccccc2)C1 (stereo not drawn)	Pf growth 96h 1.31µM
Nc1cc(N)nc(SCc2cccnc2)n1	Pf growth 96h inconclusive
Cc1ccc(S(=O)(=O)N2[C@@H](c3ccc(F)cc3)C(C(=O)O)=CC[C@H]2c2ccc3c(c2)OCO3)cc1	Pf growth 96h 12µM, Pf growth 48h inconclusive (no result: NS1 function inh, Shiga inhibitor, Cycloheximide cs)
Cc1ccc(NS(=O)(=O)c2ccc(C(=O)NCc3ccc(S(N)(=O)=O)cc3)cc2)cc1	none (no result: NS1 function inh, Pf growth 96h, Shiga inhibitor, Cycloheximide cs, Pf growth 48h)
CC(C)n1c(CSCc2ccc(Cl)cc2Cl)n[nH]c1=S	Pf growth 48h inconclusive (no result: NS1 function inh)
CSc1nnc(-c2sc(-c3ccccc3)nc2C)n1C	Cycloheximide cs 12
Cc1nc(NC(=O)/C=C/c2ccccc2)n[nH]1	Pf growth 96h inconclusive, Cycloheximide cs 15.5, Pf growth 48h inconclusive
Cc1cc(C)c(O)c(-c2cc(C(=O)Nc3c(C)n(C)n(-c4ccccc4)c3=O)[nH]n2)c1	none
O=C(NNC(=O)c1cc(-c2ccncc2)nc2ccccc12)c1cccc(Cl)c1	none (no result: NS1 function inh, Shiga inhibitor, Cycloheximide cs)
